The values that follow come from PubChem BioAssay (Tox21).

The nature of assay [1]: qHTS assay for small molecules that induce genotoxicity in human embryonic kidney cells expressing luciferase-tagged ATAD5 (AID 651632). Further: nearly all actives have a fitted effect of over 15% in size. The gist of the method:
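Reporter cells (HEK293T) express luciferase-tagged ATAD5, a protein that accumulates after DNA damage. Treat 16 hr at 37C/5% CO2, add Amplite, wait 30 min at RT, and read luminescence.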
Background: Quantitative high-throughput screening tests each substance at several concentrations.

Assay [2] in a line: qHTS assay for small molecule agonists of the p53 signaling pathway - cell viability (AID 651633; calls by dose curve; further: nearly all actives have a fitted effect of over 30% in size; further: potency means the concentration at half of the fitted maximal effect). An outline of the steps:
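p53RE-bla cells were treated with compound for 16 hours at 37 C. Cytotoxicity was then measured as CellTiter-Glo luminescence after 30 min at room temperature.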

Assay [3] is described as follows: qHTS assay for small molecules that induce genotoxicity in human embryonic kidney cells expressing luciferase-tagged ATAD5 - cell viability (AID 651634; calls by dose curve; further: nearly all actives have a fitted effect of over 25% in size; further: potency means the concentration at half of the fitted maximal effect). The gist of the method:
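Seeding of 2,000 HEK293T ATAD5-luciferase cells per well preceded pin-tool compound transfer. Plates sat 15.5 hr at 37C under 5% CO2, then fluorescence was read after 30 min with CellTiter-Fluor.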

Assay [4] can be described thus: qHTS assay for small molecule disruptors of the mitochondrial membrane potential - cell viability (AID 720634; calls by dose curve; further: nearly all actives have a fitted effect of over 20% in size; further: potency means the concentration at half of the fitted maximal effect). An outline of the steps:
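Measuring cytotoxicity alongside mitochondrial potential, the screen quantified ATP by luminescence in HepG2 cells after 1 hr compound incubation and a 30 min room-temperature CellTiter-Glo step.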

Assay [5] is described as follows: qHTS assay for small molecule disruptors of the mitochondrial membrane potential (AID 720635). Further: potency means the concentration at half of the fitted maximal effect. The gist of the method:
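HepG2 cells exposed to compound 1 hr at 37C, then Mito-MPS dye 30 min. Ratio read of aggregate (540/590 nm) versus monomer (490/535 nm) fluorescence.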

Assay [6] can be described thus: qHTS assay to test for compound auto fluorescence at 590 nm (red) in HepG2 cells (AID 720674). An outline of the steps: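 HepG2 cells, 2,000 per well in MEM with 10% FBS, attached overnight at 37 C, then got 23 nL compound or DMSO. After 1 hr at 37 C, 5% CO2, red fluorescence was read at 540/590 nm against Rose Bengal sodium as reference.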
Assay [7] is described as follows: qHTS assay to test for compound auto fluorescence at 535 nm (green) in HepG2 cells (AID 720675). Further: potency means the concentration at half of the fitted maximal effect.
The nature of assay [8]: qHTS assay to test for compound auto fluorescence at 460 nm (blue) in HEK293 cells (AID 720678). The gist of the method: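 HEK293, 2,000 cells/well, 10% dialyzed FBS; attach 4-5 hr 37C; pin compound or DMSO; o/n 37C/5% CO2; fluorescence 405/460 nm; triamterene-equivalent units.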
Assay [9] is described as follows: qHTS assay to test for compound auto fluorescence at 590 nm (red) in HEK293 cells (AID 720679). An outline of the steps:
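Intensity at 540nm excitation and 590nm emission is reported as Rose Bengal sodium-equivalent autofluorescence. Measurements followed overnight exposure (37C, 5% CO2) of HEK293 cells, 2,000 per well, to 23 nL compound.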

Assay [10] is described as follows: qHTS assay for small molecule agonists of the p53 signaling pathway (AID 651631; calls by dose curve; further: nearly all actives have a fitted effect of over 15% in size). An outline of the steps:
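Beta-lactamase reporter activity under p53 response elements was quantified in HCT-116 cells by FRET fluorescence, following 16 h incubation with test compounds at 37 °C and 2 h substrate development at room temperature.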

Each structure is given as a SMILES string. Several values for one entry are separate records, joined by “and”; a condition that tells them apart may be missing. Equal values may be shown once. Records with an inconclusive call do not appear. Activity calls are given as the source filed them. Unless noted, the call rests on the fitted dose curve; in most records, active means well fitted curve in the direction sought with a large enough effect in the repeat runs; inconclusive means weak or mixed curves; inactive means no such curve, though single readings can be large; an effect the other way counts as inactive or inconclusive.
On the % scale 0 is the no-effect control and ±100 the full control effect.

`CC[N+](CC)(CC)CCOc1ccc(/C=C/c2ccccc2)cc1`: the Potency entry in [1], in assay [2], in assay [3], in assay [4], in [5] and in assay [6] was “inactive” in each case. Also, the Potency result in assay [7], in assay [8] and in [9] was “inactive” throughout.

On to `CCC(=O)C(=O)CC`, for which the Potency entry in [10], in assay [1], in [3], in assay [6], in assay [7] and in assay [8] was “inactive” in each case.

`Cc1cc(C(C)(C)C)c(O)c(C)c1Cn1c(=O)n(Cc2c(C)cc(C(C)(C)C)c(O)c2C)c(=O)n(Cc2c(C)cc(C(C)(C)C)c(O)c2C)c1=O`: the Potency entry in [1], in assay [2], in assay [3], in assay [4], in assay [6] and in [7] was “inactive” in each case. Besides, the Potency result in assay [8] is “inactive”. In addition, the Potency in [5] was 9.69 µM (active).

Consider `O=C(O)O`, for which the activation is -6.09% [at 8.3 µM] (inactive) in assay [10] and 4.66% [at 8.08 µM] (inactive) in assay [1]. The activity, negative = cytotoxicity in [3] is 16.8% [at 8.08 µM] (inactive). For the same molecule, in assay [5], the ratio activity, negative = MMP loss is 7.15% [at 8.08 µM] (inactive). The fluorescence, relative to Rose Bengal in [6] was -0.453% [at 3.72 µM] (inactive). Further, in [7], the fluorescence, % of fluorescein control was -0.0364% [at 3.72 µM] (inactive). For the same molecule, in assay [8], the fluorescence, % of triamterene is -0.0075% [at 3.72 µM] (inactive). For the same molecule, the fluorescence, % of fluorescent control in assay [9] is 0.462% [at 3.72 µM] (inactive).

Turning to `Nc1nc(N)nc(-c2cc(Cl)ccc2Cl)n1`, the Potency entry in assay [1], in [2], in assay [3], in [5], in assay [6] and in assay [7] was “inactive” throughout. Besides, the Potency entry in [8] and in assay [9] was “inactive” each time.

For the molecule `[Cu+]`, the Potency result in assay [1], in assay [2], in assay [3], in assay [4], in assay [6] and in assay [8] was “inactive” each time. In [9], the Potency entry is “inactive”.

For `O=C(O)c1cc(-c2ccc(F)cc2F)ccc1O`, the Potency result in assay [1], in assay [2] and in assay [3] was “inactive” each time. The Potency in assay [5] was 11.4 µM (active). Moreover, the fluorescence, % of fluorescein control in assay [7] was -0.0913% [at 18.6 µM] (inactive). Moreover, the fluorescence, % of triamterene in [8] is -0.0352% [at 18.6 µM] (inactive).

Turning to `Clc1sc(Cl)c(Cl)c1Cl`, the Potency result in assay [1], in [2], in [3], in assay [4], in assay [6] and in assay [7] was “inactive” throughout. For the same molecule, the Potency entry in assay [8] and in assay [9] was “inactive” each time.

Regarding `OCC(F)(F)F`, the Potency result in assay [1], in [2], in assay [3], in [4], in assay [6] and in assay [7] was “inactive” each time. In addition, the Potency entry in assay [8] and in assay [9] was “inactive” throughout.

Turning to `CC(C)Cn1cnc2c(N)nc3ccccc3c21`, the Potency result in [1], in assay [2], in assay [3], in assay [5], in [7] and in [8] was “inactive” each time.

As to `C=C(C)c1cccc(C(=C)C)c1`, the Potency entry in assay [1], in assay [2], in assay [3], in assay [5], in assay [6] and in assay [7] was “inactive” throughout. The Potency entry in assay [8] is “inactive”.

In the case of `CN(C)C(=O)COC(=O)Cc1ccc(OC(=O)c2ccc(N=C(N)N)cc2)cc1`, the Potency result in assay [1], in assay [2], in assay [3], in assay [5], in assay [6] and in assay [7] was “inactive” each time. In addition, the Potency entry in [8] and in [9] was “inactive” throughout.

Regarding `CC(C(=O)O)c1ccc2c(c1)[nH]c1ccc(Cl)cc12` (stereo unspecified), the Potency entry in [1], in assay [2], in [3], in [4], in [6] and in [8] was “inactive” each time. In addition, the Potency result in assay [9] is “inactive”.

Take `CN(C)c1ccc(C(=C2C=CC(=[N+](C)C)C=C2)c2ccc(N(C)C)cc2)cc1`: the Potency entry in assay [1], in assay [6], in assay [7] and in [8] was “inactive” each time. In addition, the Potency is 10.6 µM (active) and 9.64 µM (active) and 30.6 µM (active) in [2]; 11.9 µM (active) and 21.6 µM (active) and 24.3 µM (active) in assay [3]; 139 nM (active) and 30.5 nM (active) and 68.6 nM (active) in assay [5].

Turning to `CNc1ccc([N+](=O)[O-])cc1`, the Potency result in assay [1], in assay [2], in assay [4], in [6], in [7] and in [8] was “inactive” throughout. Further, the Potency in assay [3] was 61.3 µM (active).

`CCO[C@@H]1O[C@H](C(COCc2ccccc2)OCc2ccccc2)[C@H](OCc2ccccc2)[C@H]1O` (stereo partly specified): the Potency result in [1], in assay [2] and in assay [3] was “inactive” each time. Moreover, in assay [5], the Potency was 11.4 µM (active). Further, the fluorescence, relative to Rose Bengal in assay [6] was -0.664% [at 18.6 µM] (inactive). Moreover, the fluorescence, % of triamterene in assay [8] is -0.0314% [at 18.6 µM] (inactive). The fluorescence, % of fluorescent control in assay [9] is 0.894% [at 18.6 µM] (inactive).

`S=C([S-])NCCNC(=S)[S-].S=C([S-])NCCNC(=S)[S-].[Mn+2].[Zn+2]`: the Potency result in assay [1], in assay [2], in assay [3], in assay [4], in assay [6] and in assay [7] was “inactive” throughout. In addition, the Potency entry in [8] and in [9] was “inactive” in each case.

For the molecule `S=c1nccc[nH]1`, the Potency result in assay [1], in assay [2], in [3], in assay [4], in assay [5] and in assay [7] was “inactive” each time. For the same molecule, in assay [8], the Potency result is “inactive”.

For `CCCCCC/C=C\CCCCCCCC(=O)O`, the Potency result in assay [1], in assay [2], in [3], in assay [6] and in assay [8] was “inactive” throughout.

With `O=C1OC2(c3ccc(O)cc3Oc3cc(O)ccc32)c2ccc(N=C=S)cc21`, the Potency entry in assay [1], in assay [2], in assay [3], in assay [4], in assay [8] and in [9] was “inactive” in each case. The Potency in assay [7] was 39.8 µM (active).

As for `COC1=C(OC)C(=O)C(CCCCCCCCCCO)=C(C)C1=O`, the Potency entry in assay [1], in assay [3], in assay [4], in assay [6], in assay [7] and in assay [8] was “inactive” each time. For the same molecule, the Potency entry in [9] was “inactive”. Further, the Potency in [2] is 29.8 µM (active).

Regarding `O=C(O)c1cc(O)c2ccccc2c1O`, the Potency result in [1], in [3], in [6], in assay [7], in [8] and in assay [9] was “inactive” each time. Also, the Potency in assay [2] was 30.6 µM (active).

Consider `C=C(C)C(=O)OCCCCCCCCCC`, for which the Potency result in assay [1], in [2], in assay [3], in assay [4], in [6] and in [7] was “inactive” throughout. In addition, the Potency entry in [8] and in assay [9] was “inactive” in each case.

With `CCCCCCCCCCCCOC(=O)c1ccc(O)cc1`, the Potency result in [1], in assay [2], in assay [3], in assay [7], in [8] and in assay [9] was “inactive” in each case. Further, in assay [5], the Potency is 3.46 µM (active).

In the case of `CCCCCCCCCCCCCCCC[N+](C)(C)CC`, the Potency entry in assay [1], in assay [7] and in assay [8] was “inactive” each time. Also, the Potency was 26.6 µM (active) and 61.3 µM (active) in assay [2]; 29.8 µM (active) and 24.4 µM (active) in [3]; 61.3 µM (active) in assay [4]; 6.68 µM (active) and 27.4 µM (active) in [5].
